From publication PMC5540273 (PLoS ONE, 2017)

Legend:
Details in all cases: concentration: 1 μM, replicates: in singlicate; n = 1
ACVR2B = test system: ACVR2B
ACVRL1 = test system: ACVRL1
ADCK3 = test system: T1, ADCK3
T1 construct: gene CABC1

ADCK4 = test system: ADCK4
AKT1 = test system: AKT1
AKT2 = test system: AKT2
AKT3 = test system: AKT3
ALK = test system: ALK
AMPK-alpha1 = test system: T2, AMPK-alpha1
T2 construct: gene PRKAA1

AMPK-alpha2 = test system: T3, AMPK-alpha2
T3 construct: gene PRKAA2

ANKK1 = test system: ANKK1
ARK5 = test system: T4, ARK5
T4 construct: gene NUAK1

ASK1 = test system: T5, ASK1
T5 construct: gene MAP3K5

ASK2 = test system: T6, ASK2
T6 construct: gene MAP3K6

AURKA = test system: AURKA
AURKB = test system: AURKB
AURKC = test system: AURKC
AXL = test system: AXL
BIKE = test system: T7, BIKE
T7 construct: gene BMP2K

BLK = test system: BLK
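Note: KINOMEscan kinase panel screen.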

SMILES	%Inh (ACVR2B)	%Inh (ACVRL1)	%Inh (ADCK3)	%Inh (ADCK4)	%Inh (AKT1)	%Inh (AKT2)	%Inh (AKT3)	%Inh (ALK)	%Inh (AMPK-alpha1)	%Inh (AMPK-alpha2)	%Inh (ANKK1)	%Inh (ARK5)	%Inh (ASK1)	%Inh (ASK2)	%Inh (AURKA)	%Inh (AURKB)	%Inh (AURKC)	%Inh (AXL)	%Inh (BIKE)	%Inh (BLK)
Cc1cc(-c2ccc3c(c2)CC[C@@H](N[C@@H](C)c2ccccc2)C3)cnc1N.Cl [GW412617]	0%	37%	41%	1%	0%	27%	14%	52%	2%	20%	69%	13%	33%	0%	0%	35%	26%	33%	40%	13%
CC1=C(C(=O)Nc2cc3cn[nH]c3cc2F)C(c2ccc(C(F)(F)F)cc2)CC(=O)N1 (centres unmarked) [GSK429286]	0%	0%	11%	11%	0%	20%	0%	29%	23%	19%	0%	7%	0%	24%	23%	1%	46%	0%	19%	42%
O=C(Nc1ccccc1)Nc1cccc(Oc2ccc3nccn3n2)c1	6%	0%	5%	18%	32%	0%	20%	17%	11%	0%	0%	0%	0%	0%	0%	8%	26%	7%	0%	0%
Cn1ccc2ncnc(Oc3cccc(C(=O)Nc4ccccc4)c3)c21	1%	0%	6%	17%	0%	0%	10%	0%	0%	0%	28%	14%	0%	0%	21%	0%	26%	3%	14%	1%
COC(=O)c1c(-c2ccccc2)c2cc(OC)ccc2c(=O)n1Cc1ccccc1	0%	0%	0%	0%	1%	12%	0%	28%	21%	0%	0%	27%	0%	37%	25%	22%	0%	0%	0%	0%
O=c1cc(N2CCOCC2)nc2n(Cc3cccc(Cl)c3Cl)ccn12 [GSK2286295]	3%	0%	27%	6%	0%	13%	10%	48%	0%	16%	5%	24%	0%	0%	12%	18%	23%	100%	24%	35%
COc1cccc(-c2cc(-c3c[nH]nc3-c3ccccn3)ccn2)c1 [GW680338]	18%	0%	25%	26%	0%	0%	0%	34%	7%	0%	13%	0%	0%	27%	0%	0%	89%	7%	54%	8%
Cc1nnc(-c2ccc3occ(-c4ccc(S(C)=O)cc4)c3c2)[nH]1 (centres unmarked)	14%	0%	0%	0%	5%	4%	0%	0%	99.1%	6%	28%	6%	0%	3%	25%	49%	0%	24%	0%	0%
COc1cc2ncn(-c3cc(OCC4CCCO4)c(C(N)=O)s3)c2cc1OC (centres unmarked) [GSK204607]	0%	0%	23%	12%	0%	0%	0%	0%	0%	2%	0%	17%	7%	0%	0%	1%	80%	0%	72%	0%
Fc1cc(Cl)ccc1Nc1ccnc2cc(I)ccc12 [GW551191]	85%	5%	0%	23%	0%	18%	58%	29%	0%	0%	5%	3%	0%	0%	0%	28%	41%	0%	16%	38%
